Source: PubChem BioAssay (National Center for Advancing Translational Sciences (NCATS))
Hits are enriched below; roughly 21% of the tested compounds scored in any of these assays.
TDP1 cell noCPT: qHTS for Inhibitors of human tyrosyl-DNA phosphodiesterase 1 (TDP1): qHTS in cells in absence of CPT; DT40 Tdp1-/- hTDP1 cells, no CPT, ATP luminescence, 48 h; Potency, µM (top dose mostly 46.2 µM), for inactives: top-dose activity change, negative = growth inhibition, hits mostly inhibitors; 420,000 compounds, 15% hits; AID 686978, 2013; further: potency means the concentration at half of the fitted maximal effect; nearly all actives have a fitted effect of over 55% in size
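Compound effects on proliferation are scored in DT40 Tdp1-/-;hTDP1 cells in the absence of CPT. ATP levels (CellTiter-Glo luminescence) are recorded after a ≥48 hr, 37 °C incubation.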
RORgamma inh: blocks mouse ROR gamma transcriptional activity | Drosophila S2 Gal4-RORgamma UAS-luciferase reporter, 20 h | Potency, µM (titrated, usually from 53.6 µM), for the others: at the top dose activity change, negative = inhibition, most hits filed as inhibitors | P51450 | 310,000 compounds, 5.4% hits; further: potency means the concentration at half of the fitted maximal effect; nearly all actives have a fitted effect of over 60% in size
Target sequence (P51450 whole entry, looked up, the tested form may be a part): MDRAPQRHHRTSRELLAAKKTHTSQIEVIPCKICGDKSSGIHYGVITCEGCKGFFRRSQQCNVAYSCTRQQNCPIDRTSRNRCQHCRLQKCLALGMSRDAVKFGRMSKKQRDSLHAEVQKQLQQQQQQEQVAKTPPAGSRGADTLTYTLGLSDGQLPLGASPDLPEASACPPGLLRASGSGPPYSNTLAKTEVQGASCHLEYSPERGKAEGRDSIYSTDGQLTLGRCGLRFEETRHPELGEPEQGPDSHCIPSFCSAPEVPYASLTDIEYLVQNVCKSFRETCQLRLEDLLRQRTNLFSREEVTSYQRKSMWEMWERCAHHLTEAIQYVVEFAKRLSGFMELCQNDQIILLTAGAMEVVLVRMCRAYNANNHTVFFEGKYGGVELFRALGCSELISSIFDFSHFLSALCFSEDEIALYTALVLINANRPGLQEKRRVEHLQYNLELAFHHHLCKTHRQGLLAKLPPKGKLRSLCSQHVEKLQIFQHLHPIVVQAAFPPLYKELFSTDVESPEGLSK
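Stable Schneider cell line, Gal4 DNA-binding domain fused to ROR gamma, UAS-luciferase. Cmpd 1 hr RT → CuSO4 700 uM final → 20 hr RT → luciferase reagent 10 min → luminescence.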
TDP1 cell CPT: growth inhibition of DT40 Tdp1-/-;hTDP1 cells with camptothecin (screen for TDP1 inhibitors); chicken DT40 Tdp1-/-;hTDP1 cells + 20 nM CPT, ATP luminescence, 48 h; Potency, µM (series often up to 46.2 µM), without a hit: at the top dose activity change, negative = growth inhibition, most hits filed as inhibitors; 420,000 compounds, 12% hits; AID 686979; further: potency means the concentration at half of the fitted maximal effect; nearly all actives have a fitted effect of over 55% in size
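Chicken DT40 Tdp1-/- cells stably complemented with human TDP1 were seeded at 400 cells/well in medium containing 20 nM camptothecin, exposed to pin-transferred compounds, and grown at 37 °C for at least 48 hr. Viability was read as ATP luminescence.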
IL-1B inflam inh: blocks inflammasome-driven IL-1 beta release | THP-1 LPS/ATP IL-1B secretion, AlphaLISA, 16 h; stronger effect = lower value | activity change, % at 57.5 µM | 360,000 compounds, 4.7% hits | AID 743279; in the data active means activity change below about -50%; inconclusive means mostly about -30% to -49%
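THP-1 cells pretreated 1 hr with compounds (up to 57.5 uM final), then stimulated with LPS (250 ng/mL final) plus ATP (1.25 mM final); secreted IL-1B measured by AlphaLISA after 16 hr, decreased signal indicating inhibition.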
ELG1 repair inh: blocks ELG1-dependent DNA repair in HEK293T cells; HEK293T ELG1-luciferase reporter, luminescence, 16 h; DNA damage induced by 5-fluorouridine; Potency, µM (titrated, usually from 46.1 µM), inactives show top-dose activity change, negative = inhibition, hits mostly inhibitors; 330,000 compounds, 2.3% hits; further: potency means the concentration at half of the fitted maximal effect; nearly all actives have a fitted effect of over 55% in size
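Reporter activity after DNA damage by 5-fluorouridine is monitored. Compound-treated cells incubate 16 hr at 37 °C, then ONE-Glo is added for 30 min before luminescence reading.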
Gal4-VP16 FLuc: inhibits Gal4-VP16 luciferase reporter, ROR gamma counter-screen | Drosophila S2 Gal4-VP16 UAS-luciferase, luminescence, 20 h | Potency, µM (highest dose often 53.6 µM), inactives show at the highest dose activity, negative = inhibition, most hits filed as inhibitors | 310,000 compounds, 3.5% hits | AID 2546;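 further: Gal4-VP16 expression switched on by copper sulfate through the metallothionein promoter; potency means the concentration at half of the fitted maximal effect; nearly all actives have a fitted effect of over 50% in size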
Numbers without * were called inactive; ? = inconclusive; nt = not tested or not shown; [ ] = remark or other dose. Unless noted, the call rests on the fitted dose curve; in most records, active means well fitted curve in the direction sought with a large enough effect; inconclusive means small, poorly fitted or top-dose-only effect, or another doubt; inactive means no such curve, though single readings can be large; an effect the other way counts as inactive or inconclusive. On the % scale 0 is the no-effect control and ±100 the full control effect.

SMILES	TDP1 cell noCPT	RORgamma inh	TDP1 cell CPT	IL-1B inflam inh	ELG1 repair inh	Gal4-VP16 FLuc
COc1ccc(-c2ccc(CN3C(C)C(=O)N(Cc4cn(CC5CCCCC5)nn4)CCS3(=O)=O)cc2)cc1 (stereo not drawn)	10µM*	nt	15µM*	5	nt	nt
Cc1ccc(NC(=O)COC(=O)c2cccc(S(=O)(=O)N3CCCCCC3)c2)cc1	-7%	nt	-14%	17	nt	nt
CC(=O)Nc1ccc(NC(=O)C2(C)Cc3c(-c4cccc(C(N)=O)c4)ccnc3O2)cc1 (stereo not drawn)	-9%	nt	9%	7	nt	nt
CC(C)(C)C(=O)NC(=S)NNC(=O)c1ccc(Cl)cc1Cl	5.8µM*	2µM*	?	98	?	?
CCN(CC)CCN(C)C(=O)c1[nH]c(C(F)(F)F)nc1-c1ccccc1	1%	nt	8%	47	nt	nt
COC(=O)c1cccn(CC(=O)c2ccc(Cl)cc2Cl)c1=O	-20%	-16%	20%	-9	10%	-6%
CC(C)=CCn1cnc2c1c(=O)n(C)c(=O)n2C	5%[9.04 µM]	-6%	-5%[9.04 µM]	nt	nt	3%
CCCCn1c(N)c(N(CCOC)C(=O)c2oc3ccc(OCC)cc3c2C)c(=O)[nH]c1=O	6%	nt	0%	2	-2%	nt
Cc1cc(C)c2oc(C(=O)Nc3c(C(=O)c4ccccc4)oc4ccccc34)cc(=O)c2c1	-21%	nt	14%	nt	nt	nt
CCOc1ccc2oc(C(=O)NCc3nc4ccccc4[nH]3)c(C)c2c1	?	17%	?	-19	?	-1%
CCN(CC)CCNC(=O)c1c(C)oc2ncn(C)c(=O)c12	-8%	nt	-23%	nt	nt	nt
COc1ncccc1C(=O)NC1CCCc2c1cnn2-c1ccc(C)c(C)c1 (stereo not drawn)	16µM*	56%	16µM*	-2	?	-14%
Cc1cc(C)c(OCCOCCN2CCN(C)CC2)c(Cl)c1	?	13%	-28%	1	-3%	-7%
Cc1ccc(S(=O)(=O)N/N=C/c2cccc3nccnc23)cc1	15µM*	16%	13µM*	5	-6%	-27%
CSc1c(SCc2ccccc2)cnn(-c2ccccc2)c1=O	?	?	?	-98*	17%	?
C=CCn1c(SCC(=O)Nc2sccc2C(N)=O)nc2ccc(Cl)cc2c1=O	16µM*	0%	15µM*	-6	?	-17%
COc1ccc(N(C(=O)c2ccco2)S(=O)(=O)c2cc(Cl)c(Cl)cc2Cl)cc1	?	16%	18µM*	39	?	4%
C(=N\Nc1nc2ccccc2s1)/c1cccs1	?	1.3µM*	16µM*	?	?	3.2µM*
Cc1ccccc1OCCSc1nc2ccccc2n1CCC(=O)O	-10%	0%[1.91 µM]	-1%	1	0%	-5%
N#Cc1ccccc1CSc1ccc(-c2nc3ccccc3[nH]2)cn1	?	?	?	-71*	0%	-3%[0.365 µM]
COc1cc(NC(=O)COc2ccccc2C)ccc1NC(=O)c1ccco1	-3%	nt	-3%	-8	-5%	nt
O=C(O)CC(c1ccc(Br)cc1)N1Cc2ccccc2C1=O (stereo not drawn)	5%	-2%	33%	2	-10%	-20%
CCc1nc2c(OCCn3cccc3)cccn2c1N(C)C(=O)c1cccs1	-21%	nt	?	-22	nt	nt
COc1ccc(-c2c(C)nc3c(-c4ccccn4)cnn3c2N)cc1	18µM*	5µM*	?	-28	?	10µM*
Cc1ccccc1OCCCn1c(CO)nc2ccccc21	18µM*	-30%	?	3	0%	-7%
SMILES	TDP1 cell noCPT	RORgamma inh	TDP1 cell CPT	IL-1B inflam inh	ELG1 repair inh	Gal4-VP16 FLuc
Cc1cc(C)c(NC(=O)CNC(=O)COC(=O)/C=C/c2cccs2)c(C)c1	-12%	nt	-6%	17	?	nt
COc1ccc(NC(=O)Cn2cc(C(C)=O)c3ccccc32)cc1	?	?	5.2µM*	48	?	-12%
CCOC(=O)c1ccc(NC(=O)CSc2nccn2C)cc1	?	13%	?	-15	?	?
CC(C)(C)OC(=O)NS(=O)(=O)NCc1ccco1	nt	-28%	nt	nt	nt	5%
COc1cccc(NC(=O)[C@H](CC(C)C)NC(=O)N2CCn3c2nc2ccccc23)c1	?	19%	?	-5	-16%	-9%
O=S(=O)(c1cc(Cl)cc(Cl)c1)N1CCN(c2nc(-c3cccs3)nc3ccccc23)CC1	?	nt	-27%	nt	nt	nt
CCOc1ccc(CN(C)CC(=O)Nc2cccc(C)c2)cc1OC	9.2µM*	-3%	21µM*	10	?	?
CC(C)(C)NC(=O)CSc1nc(Cc2ccccc2)nc2ccccc12	?	14%	?	?	?	2%
Cc1cc(C(=O)NNC(=S)NCc2ccccc2)no1	2%	nt	-13%	16	3%	nt
Cc1ccc(CNC(=O)C2CCCN(c3ncnc4onc(-c5ccc(F)cc5)c34)C2)cc1 (stereo not drawn)	18µM*	nt	?	nt	nt	nt
CCCCOc1ccc(C(=O)Nc2cccc(C)n2)cc1	?	?	?	0	?	?
CCN(C(=O)CCS(=O)(=O)c1cc(Br)cc2c1N(C(=O)C1CC1)CC2)c1cccc(C)c1	-13%	nt	-5%	nt	nt	nt
COc1cc(/C=C/C(=O)c2cccs2)cc(OC)c1OC	1.5µM*	7.9µM*	3.8µM*	nt	nt	?
